33 compounds from PubChem BioAssay (EPA / NIEHS) can be followed below.

Inconclusive results are not listed. Calls of active or inactive are those of the source. Rule for the calls: active = hit-call score of the fitted dose curve at least 0.9, where 1 is the maximum; inconclusive = response in the unintended direction; inactive = score below 0.9.

Broadly, the AC50 is the midpoint of the concentration-response curve, whichever way the signal moves.

The target of the assay is human Constitutive Androstane Receptor (CAR), NR1I3 (gene 9970) (UniProt Q14994). In words: NVS_NR_hCAR_Antagonist: NovaScreen (NVS) Nuclear Receptor Binding Assay for human Constitutive Androstane Receptor Antagonism (CAR) (AID 2283344). The procedure: NVS_NR_hCAR_Antagonist is a biochemical, single-readout assay that uses extracted gene-proteins in a cell-free assay. Measurements were taken 1 hour after chemical dosing in a 384-well plate.NVS_NR_hCAR_Antagonist is one of one assay component(s) measured or calculated from the NVS_NR_hCAR_Antagonist assay. It is designed to make measurements of fluorescent resonance energy transfer, a form of binding reporter, as detected with fluorescent resonance energy transfer signals by Time-Resolved Fluorescence Resonance Energy Transfer (TR-FRET) technology.Data from the assay component NVS_NR_hCAR_Antagonist was analyzed into 1 assay endpoint. This assay endpoint, NVS_NR_hCAR_Antagonist, was analyzed in the positive analysis fitting direction relative to DMSO as the negative control and baseline of activity. Using a type of binding reporter, loss-of-signal activity can be used to understand changes in the binding as they relate to the gene NR1I3. Furthermore, this assay endpoint can be referred to as a primary readout, because the performed assay has only produced 1 assay endpoint. To generalize the intended target to other relatable targets, this assay endpoint is annotated to the nuclear receptor intended target family, where the subfamily is non-steroidal.
Chain of human Constitutive Androstane Receptor (CAR), NR1I3 (gene 9970) (Q14994 whole entry, looked up): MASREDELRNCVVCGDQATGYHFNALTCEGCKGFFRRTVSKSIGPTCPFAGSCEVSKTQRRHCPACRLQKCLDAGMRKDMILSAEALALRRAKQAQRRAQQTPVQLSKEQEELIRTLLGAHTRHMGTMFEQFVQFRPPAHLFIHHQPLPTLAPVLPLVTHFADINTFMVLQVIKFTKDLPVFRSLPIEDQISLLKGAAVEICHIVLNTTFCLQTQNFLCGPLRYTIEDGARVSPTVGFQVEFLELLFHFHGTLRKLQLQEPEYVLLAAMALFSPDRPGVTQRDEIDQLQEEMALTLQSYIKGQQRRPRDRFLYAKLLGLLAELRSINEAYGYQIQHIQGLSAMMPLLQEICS
Binding assays used specific radioligands (tritiated, iodinated) with non-radioactive competitive displacement ligands in agonist or antagonist protocols (as indicated) and various reference compounds and inhibitors to titrate specific binding to receptors and transporters. Most enzyme assays (CYPs, kinases, phosphatases, proteases, HDACs) used recombinant protein and specific substrates (fluorescence mostly, some colorimetric and radioactive) and inhibitors, followed by a biochemical separation of substrate and product. All assays for the biochemical HTS were initially run in duplicate at a single concentration (10 uM for CYP450 assays and 25 uM for all others). […] Each assay was run with positive and negative controls, and concurrent controls on every plate. The follow-up (secondary) screen tested active chemical-pairs in concentration series, as well as a few additional assays not tested in the primary screen, some selected negative inactives, and several cases re-run in the concentration series for confirmatory purposes.
In the case of `CCCCN(CC)c1c([N+](=O)[O-])cc(C(F)(F)F)cc1[N+](=O)[O-]`, the compound was classed as inactive.

For the compound `CC1(C(=O)Nc2ccc(O)c(Cl)c2Cl)CCCCC1`, the compound was called inactive.

Consider `CCCSP(=O)(OCC)Oc1ccc(Br)cc1Cl` (stereo not drawn), for which the AC50 was 16 µM (active).

With `C#CC(C)(C)NC(=O)c1cc(Cl)cc(Cl)c1`, the result was inactive.

On to `CCOP(=O)(NC(C)C)Oc1ccc(SC)c(C)c1` (stereo not drawn), for which the AC50 was 16.8 µM (active).

For `CCOC(=O)CC(SP(=O)(OC)OC)C(=O)OCC` (stereo not drawn), the compound was called inactive.

For `CC(C)N(C(=O)SCC(Cl)=C(Cl)Cl)C(C)C`, the outcome was inactive.

`COc1ccc(C(=CC(=O)N2CCOCC2)c2ccc(Cl)cc2)cc1OC`: the outcome was inactive.

As to `CCC(=NOC/C=C/Cl)C1=C(O)CC(C2CCOCC2)CC1=O` (stereo not drawn), the result was inactive.

With `CON=C(C(=O)OC)c1ccccc1CON=C(C)c1cccc(C(F)(F)F)c1`, the call was inactive.

With `CC[C@H](C)[C@H]1O[C@]2(C=C[C@@H]1C)C[C@@H]1C[C@@H](C/C=C(\C)[C@@H](O[C@H]3C[C@H](OC)[C@@H](O[C@H]4C[C@H](OC)[C@@H](NC)[C@H](C)O4)[C@H](C)O3)[C@@H](C)/C=C/C=C3\CO[C@@H]4[C@H](O)C(C)=C[C@@H](C(=O)O1)[C@]34O)O2`, the AC50 is 31 µM (active).

Regarding `CCC(=O)Nc1ccc(Cl)c(Cl)c1`, the result was inactive.

Regarding `CNC(=O)Oc1cccc2c1OC(C)(C)O2`, the compound was classed as inactive.

`CCc1cccc(CC)c1N(COC)C(=O)CCl`: the half-maximal activity concentration (AC50) was 9.33 µM (active).

For `CC(COc1ccc(Oc2ccccc2)cc1)Oc1ccccn1` (stereo not drawn), the call was inactive.

Consider `C=C(C)[C@H]1Cc2c(ccc3c2O[C@@H]2COc4cc(OC)c(OC)cc4[C@@H]2C3=O)O1`, for which the compound was called inactive.

Consider `Cc1cc(C2CC2)nc(Nc2ccccc2)n1`, for which the concentration at half-maximal activity (AC50) was 25 µM (active).

For the compound `CCOP(=S)(OCC)Oc1ccc([N+](=O)[O-])cc1`, the compound was classed as inactive.

Consider `CCCOCC(=Nc1ccc(Cl)cc1C(F)(F)F)n1ccnc1`, for which the AC50 was 5.88 µM (active).

Take `CSC1=N[C@@](C)(c2ccccc2)C(=O)N1Nc1ccccc1`: the concentration at half-maximal activity (AC50) was 3.63 µM (active).

In the case of `CCCSP(=O)(OCC)SCCC`, the outcome was inactive.

As to `CCOP(=S)(OCC)SCCSCC`, the outcome was inactive.

As for `N#CSCSC#N`, the compound was called inactive.

As to `CCc1cccc(C)c1N(C(=O)CCl)C(C)COC` (stereo not drawn), the AC50 was 12.9 µM (active).

As for `O=[N+]([O-])c1cc(C(F)(F)F)c(Cl)c([N+](=O)[O-])c1Nc1ncc(C(F)(F)F)cc1Cl`, the call was inactive.

As to `CCCCSP(=O)(SCCCC)SCCCC`, the result was inactive.

With `CCOP(=S)(OCC)Oc1cc(C)nc(C(C)C)n1`, the compound was called inactive.

Regarding `CSc1nnc(C(C)(C)C)c(=O)n1N`, the compound was called inactive.

As for `CNc1cnn(-c2cccc(C(F)(F)F)c2)c(=O)c1Cl`, the compound was classed as inactive.

As to `CNC(=O)ON=C(SC)C(=O)N(C)C`, the compound was called inactive.

Consider `CCC(CC)Nc1c([N+](=O)[O-])cc(C)c(C)c1[N+](=O)[O-]`, for which the outcome was inactive.

For `C#CCC1=C(C)C(OC(=O)C2C(C=C(C)C)C2(C)C)CC1=O` (stereo not drawn), the call was inactive.

On to `COc1cccc(C(=O)NN(C(=O)c2cc(C)cc(C)c2)C(C)(C)C)c1C`, for which the result was inactive.
